Assay outcomes: PubChem, National Center for Advancing Translational Sciences (NCATS)
PNC inhibitor = blocks assembly of the perinucleolar compartment; 140,000 compounds, 3.1% hits; PC3M PTB-GFP, PNC prevalence imaging, 16 h; stronger effect = lower value; AID 2417; activity change (PNC), negative = inhibition, % at 10 µM;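 active = readout at or below -70, meaning at least 70% loss of cells showing the perinucleolar compartment, a nuclear body marking cancer cells; inconclusive = readout between -30 and a set limit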;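 note: plate controls were DMSO wells for no effect and camptothecin positive control wells for full effect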
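Compounds are pinned in duplicate onto adhered PC3M cells stably expressing GFP-tagged PTB and incubated 16 h at 37 C. Cells are then fixed, nuclei stained with Hoechst, and PNC-positive cells counted.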
HTT cytoprotect = protects HTT-Q103 PC12 cells, measured by ATP; Potency, µM (series often up to 56.4 µM), without a hit: cytoprotection (ATP increase), actives largely listed as activators; PC12 HTT-Q103 induced, cytoprotection, ATP luminescence, 40 h; 230,000 compounds, 0.14% hits; note: potency is the fitted concentration of half-maximal effect; % of control where 0% means no effect; nearly all actives have a fitted effect of over 45% in size
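Rat PC12, Q103 Htt exon1-GFP fusion, ecdysone promoter; tebufenozide inducer 100 nM final; compound titration; qHTS, 1500 cells/well; ATPlite luminescent read.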
IMPase Li cell = membrane-permeable IMPase blocker, potentiated with lithium | Potency, µM (highest dose often 59.4 µM), for inactives: top-dose activity, negative = IMPase inhibition, usual class: inhibitors | AID 1457 | CHO-M1 cells, IP1 TR-FRET (IP-One), carbachol + lithium | 210,000 compounds, 0.35% hits;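 note: IP1 builds up when IMPase is blocked and the TR-FRET signal falls; potency is the fitted concentration of half-maximal effect; plate controls were basal vehicle for no effect and high inhibitor control for full effect; nearly all actives have a fitted effect of over 50% in size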
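Readout is a homogeneous TR-FRET IP1 immunoassay (Ex 320, Em 665 and 620), where raised cytosolic IP1 lowers signal. Cells were CHO-M1 treated 30 min at 37C with test compounds plus a little lithium; AC50 values came from Hill-equation fitting.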
NPSR antag = antagonists of human neuropeptide S receptor cAMP signaling; Q6W5P4; CHO-NPSR cells, cAMP TR-FRET, antagonist mode; Potency, µM (series often up to 38.3 µM), without a hit: at the top dose activity change, negative = inhibition, hits mostly inhibitors; 220,000 compounds, 1% hits; note: potency is the fitted concentration of half-maximal effect; % is set by controls: 0 for no effect and ±100 for the full control effect; nearly all actives have a fitted effect of over 50% in size
Target sequence (Q6W5P4 whole entry, looked up): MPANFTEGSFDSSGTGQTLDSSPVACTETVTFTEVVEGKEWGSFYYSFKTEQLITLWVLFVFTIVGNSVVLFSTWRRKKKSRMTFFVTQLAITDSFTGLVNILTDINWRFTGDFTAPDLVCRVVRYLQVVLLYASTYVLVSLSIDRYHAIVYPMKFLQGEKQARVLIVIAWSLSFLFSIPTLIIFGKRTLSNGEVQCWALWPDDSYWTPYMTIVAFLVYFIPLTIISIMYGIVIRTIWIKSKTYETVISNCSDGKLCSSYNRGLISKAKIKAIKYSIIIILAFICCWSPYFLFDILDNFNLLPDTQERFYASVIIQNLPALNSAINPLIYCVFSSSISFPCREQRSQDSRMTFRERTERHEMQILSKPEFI
IMPase inh = membrane-permeable compound that blocks inositol monophosphatase. P97697. CHO-M1 cells, IP1 accumulation, HTRF TR-FRET ratio. 120,000 tested, under 10 active. inhibition (IP1 accumulation), % at 46.1 µM. AID 901; active = well fitted curve in the direction sought with a large enough effect in the signal ratio, not every such curve was filed as active; inconclusive = small, poorly fitted or top-dose-only effect, or a change in a side signal; inactive = no such curve, though single readings can be large or run the other way; the % refers to the signal ratio;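 note: cells stimulated with carbachol in lithium chloride buffer; plate controls were DMSO basal wells for no effect and reference inhibitor wells for full effect; higher means more IMPase inhibition seen as more IP1 and lower FRET ratio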
Target sequence (P97697 whole entry, looked up): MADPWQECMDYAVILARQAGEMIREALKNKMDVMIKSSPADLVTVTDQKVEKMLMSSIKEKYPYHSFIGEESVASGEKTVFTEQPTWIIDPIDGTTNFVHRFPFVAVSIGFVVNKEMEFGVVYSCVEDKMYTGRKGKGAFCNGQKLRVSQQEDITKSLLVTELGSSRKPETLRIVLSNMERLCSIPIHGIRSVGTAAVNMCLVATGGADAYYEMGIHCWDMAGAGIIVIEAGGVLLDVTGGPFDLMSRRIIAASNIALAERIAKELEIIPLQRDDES
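Seeded CHO-M1 cells were dosed with compound at up to 46 uM, stimulated with carbachol for 30 min, then lysed in IP-One detection reagents. Higher IP1 lowers the TR-FRET signal.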
HTT aggregate = mutant huntingtin aggregation inhibition. PC12 HttQ103-GFP aggregates, Acumen cytometry, 40 h. Potency, µM (series often up to 46.1 µM), without a hit: at the top dose activity change, negative = inhibition, hits mostly inhibitors. 220,000 compounds, 1.1% hits; note: potency is the fitted concentration of half-maximal effect; % is set by controls: 0 for no effect and ±100 for the full control effect; nearly all actives have a fitted effect of over 60% in size
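Inducible Q103 Huntingtin exon 1–GFP PC12 line, 1500 cells/well in phenol red free DMEM with 5% equine and 5% calf serum. Tebufenozide 100 nM induced expression; compounds titrated; aggregates quantified by cytometry.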
An asterisk follows results filed as active; ? = inconclusive; . = not tested or not shown; [ ] = remark or other dose. Only some compounds are listed: those with a hit (about 3.4% of all), similar ones and a draw of the others. Unless noted, calls come from the whole dose curve; as a rule, active = well fitted curve in the direction sought with a large enough effect; inconclusive = small, poorly fitted or top-dose-only effect, or another doubt; inactive = no such curve, though single readings can be large; an effect the other way counts as inactive or inconclusive.

SMILES	PNC inhibitor	HTT cytoprotect	IMPase Li cell	NPSR antag	IMPase inh	HTT aggregate
O=C(N/N=C/c1ccc2c(c1)OCO2)c1cc2ccccc2o1	.	10%[10 µM]	.	4%	.	-15%[9.22 µM]
Cn1c(=O)[nH]c(=O)c2c1nc(N1CCOCC1)n2CCCSc1ncccn1	-114*	-37%	-11%[38.3 µM]	0%[46.1 µM]	2	30%
CCC(C)n1c(=S)[nH]c2c(sc3ccc([N+](=O)[O-])cc32)c1=O (stereo not drawn)	-15	18%[10 µM]	3%	-11%	.	10µM*
Oc1ccccc1C1CC(c2cccs2)=NC(c2cccc(Br)c2)N1 (stereo not drawn)	.	-47%	10%	-5%	.	11µM*
COCCn1c(C)cc(/C=C2/NC(=O)N(c3ccc(Cl)cc3)C2=O)c1C	-114*	.	-5%	-16%	.	-9%
NS(=O)(=O)c1ccc(NC(=O)c2cc(-c3cccs3)nc3ccccc23)cc1	-115*	-8%[10 µM]	7%	4%	-10	22%
CC(C)CCN1CCN(Cc2nc(-c3ccc(F)cc3)cs2)CC1CCO (stereo not drawn)	.	-47%	20%	10%	.	-17%
FC(F)(F)c1nnc2c(Sc3ccccn3)nc3ccccc3n12	?	11µM*	-12%[38.3 µM]	-25%[46.1 µM]	-7	.
Cc1c(C(=O)OC2CCCC2)[nH]c2c1C(=O)CC(c1ccco1)C2 (stereo not drawn)	-108*	-84%[10 µM]	26%[38.3 µM]	27%[46.1 µM]	?	-12%
C=C(C)[C@H]1CC[C@]2(C(=O)O)CC[C@]3(C)[C@@H](CC[C@H]4[C@@]5(C)CC[C@@H](O)C(C)(C)[C@@H]5CC[C@@]43C)[C@H]12	.	-34%[17.1 µM]	2%	.	2[20.6 µM]	.
Cc1cc(C)c2nc(N3CCN(C)CC3)c(C#N)cc2c1	?	-18%[10 µM]	28µM*	-15%[46.1 µM]	-20	13%
CCCSc1nc2cc(C)c(C)cc2n1CC(C)O (stereo not drawn)	.	-43%	-2%	-3%	.	2%
COc1ccc(C2C=C(c3ccc(Br)cc3)Nc3nc(N4C(=O)CCC4=O)nn32)cc1 (stereo not drawn)	12	-23%	1%[38.3 µM]	-11%[46.1 µM]	-11	-6%
c1csc(CCNc2ncnc3sc4c(c23)CCC4)c1	?	-6%	8%[38.3 µM]	-17%[46.1 µM]	11	7.9µM*
CCOC(=O)N1CCN(C(=O)C2CCCN(Cc3nc(-c4ccc(Cl)cc4)oc3C)C2)CC1 (stereo not drawn)	-100*	-19%	2%[38.3 µM]	-9%[46.1 µM]	-2	?
CC(C)c1cc(C(N)=O)c(NC(=O)c2cccc(COc3ccc(Cl)cc3)c2)s1	16	-37%	47%[38.3 µM]	10µM*	?	-24%
CCOC(=O)c1c(NC(=O)C2C3C=CC(CC3)C2C(=O)O)sc(C)c1C (stereo not drawn)	55	19%[10 µM]	-7%	5%	.	1%
N#CCCn1c(Cl)nc2ccccc21	-86*	-7%[0.074 µM]	-7%[38.3 µM]	0%[46.1 µM]	-1	.
Cc1ccccc1NC(=O)CSc1nc2c(c(-c3ccco3)c1C#N)CCCC2	-20	5%	?	10µM*	3	-4%[9.22 µM]
Cc1cc(C)c(S(=O)(=O)Nc2ccc3c4c(cccc24)CC3)c(C)c1	-88*	-73%	12%[38.3 µM]	?	10	?
Oc1ccc([C@@H]2CNCc3sccc32)cc1O	.	27%[1.9 µM]	.	.	3	.
O=C(CSc1nc2c(c(C(F)(F)F)n1)CCc1ccccc1-2)NCc1ccccc1	8	-9%[10 µM]	10µM*	?	-20	-3%
Cc1cc(Sc2ncnc(N)c2[N+](=O)[O-])ncn1	.	7%[10 µM]	9%	-33%	.	4.5µM*
Cc1nn(-c2cc(N3CCNCC3)ccc2[N+](=O)[O-])c(=O)c2ccccc12	-97*	-10%	5%[38.3 µM]	-11%[46.1 µM]	6	-16%
COC(=O)[C@@]1(Cc2ccc(OC)cc2)[C@H]2c3cc(C(=O)N(C)C)n(Cc4cccc5ccccc45)c3C[C@H]2CN1C(=O)c1ccccc1	.	-41%	3%	.	.	.
SMILES	PNC inhibitor	HTT cytoprotect	IMPase Li cell	NPSR antag	IMPase inh	HTT aggregate
CC(C(=O)N1CCCCC1)N1C(=O)c2ccccc2C1=O (stereo not drawn)	43	3%	13%[38.3 µM]	-9%[46.1 µM]	-6	32µM*
O=C(CCn1cnc(-c2ccccc2)c1-c1ccccc1)N/N=C/c1ccc(O)cc1	-6	-3%[10 µM]	-2%	-10%	.	20%
CC(=O)NCCNc1nc(-c2c(C)noc2C)nc2ccccc12	.	-42%	-1%	.	.	.
O=C(CSc1ccc(-c2ccccn2)nn1)N1CCCC1	.	-22%	-7%	12%	.	6%
CC(C)(C)c1ccc(-n2nc(C(N)=O)c(O)cc2=O)cc1	.	-33%	-1%	-14%	.	10%
CCC(=O)Nc1cccc(Br)c1	-116*	-4%	14%[38.3 µM]	7%[46.1 µM]	1	-12%
COc1ccc(-c2ccc(S(=O)(=O)NCC3CCCO3)cc2)cc1 (stereo not drawn)	5	.	1%	-1%	.	2%
C=CC[n+]1c(-c2ccc(C)cc2)csc1Nc1ccc(NC(C)=O)cc1	.	-34%	17%	-16%	.	?
CC(CCN(C)C)OC(=O)c1ccc(C(C)c2ccccc2)o1 (stereo not drawn)	-107*	9%[10 µM]	23%[38.3 µM]	4%[46.1 µM]	11	28%
Cc1csc(NC(=O)CSc2nnc(-c3ccncc3)n2C)n1	-28	0%	-15%[38.3 µM]	-6%[46.1 µM]	?	0.0008µM*
COc1ccc(/C=C(\C#N)C(=O)OCC(=O)Nc2c(C)cccc2C)cc1	-81*	11%[10 µM]	1%	20%	.	11%
CCN(CC)c1ccc2c(c1)OC(N)=C(C#N)C2c1cccnc1 (stereo not drawn)	-99*	-153%[0.074 µM]	8%[38.3 µM]	?	12	?
CCOC(=O)c1ccc(N2C(=O)c3n[nH]c(C)c3C2c2ccc(OC)cc2OC)cc1 (stereo not drawn)	-119*	10%[0.074 µM]	17%	-33%	13	18%
COc1ccc(CNC(=O)c2sc3nc4c(c(C(F)(F)F)c3c2N)CCC4)cc1	-20	.	0%	-4%	.	?
COc1ccccc1CN1CC[C@@]2(CCCN(C(=O)c3cccn3C)C2)C1	.	6%	26%	.	.	.
CCCCCn1c(=NC(C)=O)c(C#N)cc2c(=O)n3cccc(C)c3nc21	.	-1%[0.074 µM]	.	.	.	.
Cn1c(=O)c2c(nc(CN3CCN(c4ccccc4F)CC3)n2CCN2CCOCC2)n(C)c1=O	-100*	-4%[10 µM]	1%	-5%[46.1 µM]	-12	9%
COc1ccc(CCNc2c(C)c(C)nc3ncnn23)cc1	64	-54%[10 µM]	11%[38.3 µM]	3%[46.1 µM]	13	?
N[C@@H](Cc1cc(CP(=O)(O)O)cc(-c2ccccc2Cl)c1)C(=O)O	.	32µM*	6%	.	-1	.
O=C(Cc1ccccc1)N1CCN=C1SCc1ccc([N+](=O)[O-])cc1	-90*	11%[10 µM]	.	-3%[46.1 µM]	-1	31%
CCOC(=O)COc1cc2c(C(=O)OCC)c(C)oc2cc1Br	?	-6%	7%[38.3 µM]	-15%[46.1 µM]	9	11%
CN(C)Cc1nnnn1-c1ccccc1	.	22%[10 µM]	.	-22%	.	3%[9.22 µM]
